Records with an inconclusive call do not appear. Activity calls are given as the source filed them. Unless noted, calls come from the whole dose curve; as a rule, active = well fitted curve in the direction sought with a large enough effect in the repeat runs; inconclusive = weak or mixed curves; inactive = no such curve, though single readings can be large; an effect the other way counts as inactive or inconclusive.

Experiment [1] can be described thus: qHTS assay to identify small molecule agonists of the sonic hedgehog signaling (Shh) pathway (AID 1259368; calls by dose curve; note: series mostly up to about 92 µM; nearly all actives have a fitted effect of over 15% in size). In a few lines:
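NIH/3T3-derived 3T3Gli1-Luc cells carrying a stably integrated Gli1 response element–firefly luciferase reporter were plated, left 4 hr at 37 C, then given compounds in DMSO for 24 hr. Luminescence was read 30 min after adding luciferase reagent.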

Experiment [2] is described as follows: qHTS assay to identify small molecule antagonists of the sonic hedgehog signaling (Shh) pathway (AID 1259369; calls by dose curve; note: nearly all actives have a fitted effect of over 45% in size). In short, it runs like this:
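NIH/3T3-derived 3T3Gli1-Luc cells with stably integrated Gli1-Luc reporter were preincubated 4hr at 37 C, then given compounds in DMSO plus Shh conditioned medium and incubated 24hr. Firefly luciferase luminescence read after 30min reagent at room temperature.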
Background: qHTS replaces the single test concentration by a dilution series.

The nature of experiment [3]: qHTS assay to identify small molecule agonists of the estrogen receptor beta (ER-beta) signaling pathway - cell viability counter screen (AID 1259380). Note: nearly all actives have a fitted effect of over 30% in size. In short, it runs like this: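 ER-beta-UAS-bla HEK293T cells in medium with 2% charcoal-stripped FBS were preincubated 6 hr at 37C, dosed with compound in DMSO for 16 hr, then after the bla read, CellTiter-Glo was added for 30 min at room temperature; luminescence recorded.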

Experiment [4] addresses Androgen receptor (Homo sapiens) (UniProt P10275). Put plainly: qHTS assay to identify small molecule agonists of the androgen receptor (AR) signaling pathway in the presence of an antagonist (AID 1259381; calls by dose curve; note: nearly all actives have a fitted effect of over 15% in size). In short, it runs like this: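 MDA-kb2 human breast carcinoma cells carrying an MMTV-luciferase reporter (AR- and GR-responsive) were treated with compounds at 15 concentrations plus 3.0uM final nilutamide for 16hr at 37C without CO2; luminescence was read after ONE-Glo addition.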

Experiment [5] in a line: qHTS assay to identify small molecule antagonists of the estrogen receptor beta (ER-beta) signaling pathway - cell viability counter screen (AID 1259382). Note: series mostly up to about 92 µM; nearly all actives have a fitted effect of over 55% in size. In a few lines:
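ER-beta-UAS-bla HEK293T cells (2,000/well, 2% charcoal-stripped FBS) were pre-incubated 6 hr at 37C, then given compound plus 1nM final 17-beta-estradiol for 16 hr. Viability was read in the same wells by CellTiter-Glo luminescence after 30 min at room temperature.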

The nature of experiment [6]: qHTS assay to identify small molecule agonists of the estrogen receptor alpha (ER-alpha) signaling pathway in the presence of an antagonist - cell viability counter screen (AID 1259386).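 Note: series mostly up to about 92 µM; cells exposed to compounds for 22 h at 37 °C before the viability read; nearly all actives have a fitted effect of over 30% in size.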 In short, it runs like this: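 VM7Luc4E2 cells (endogenous full-length ER-alpha, 4×ERE-luciferase) were held 5 days in phenol red-free medium with 10% charcoal-stripped FBS, plated, then given 10.0nM ICI-182,780 and compounds at 15 concentrations for 22hr at 37C; viability read by CellTiter-Fluor fluorescence.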

For experiment [7], the target named is Progesterone receptor (Homo sapiens) (UniProt P06401). Put plainly: qHTS assay to identify small molecule agonists of the progesterone receptor (PR) signaling pathway (AID 1346784; calls by dose curve; note: nearly all actives have a fitted effect of over 30% in size; note: potency is the fitted concentration of half-maximal effect). In a few lines: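 HEK 293T PR-UAS-bla reporter cells, 2% charcoal-stripped FBS; 6 hr settle at 37C/5% CO2, compound (DMSO) 16 hr, LiveBLAzer B/G FRET substrate 2 hr RT, fluorescence intensity read.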
Sequence of Progesterone receptor (Homo sapiens) (P06401 whole entry, looked up): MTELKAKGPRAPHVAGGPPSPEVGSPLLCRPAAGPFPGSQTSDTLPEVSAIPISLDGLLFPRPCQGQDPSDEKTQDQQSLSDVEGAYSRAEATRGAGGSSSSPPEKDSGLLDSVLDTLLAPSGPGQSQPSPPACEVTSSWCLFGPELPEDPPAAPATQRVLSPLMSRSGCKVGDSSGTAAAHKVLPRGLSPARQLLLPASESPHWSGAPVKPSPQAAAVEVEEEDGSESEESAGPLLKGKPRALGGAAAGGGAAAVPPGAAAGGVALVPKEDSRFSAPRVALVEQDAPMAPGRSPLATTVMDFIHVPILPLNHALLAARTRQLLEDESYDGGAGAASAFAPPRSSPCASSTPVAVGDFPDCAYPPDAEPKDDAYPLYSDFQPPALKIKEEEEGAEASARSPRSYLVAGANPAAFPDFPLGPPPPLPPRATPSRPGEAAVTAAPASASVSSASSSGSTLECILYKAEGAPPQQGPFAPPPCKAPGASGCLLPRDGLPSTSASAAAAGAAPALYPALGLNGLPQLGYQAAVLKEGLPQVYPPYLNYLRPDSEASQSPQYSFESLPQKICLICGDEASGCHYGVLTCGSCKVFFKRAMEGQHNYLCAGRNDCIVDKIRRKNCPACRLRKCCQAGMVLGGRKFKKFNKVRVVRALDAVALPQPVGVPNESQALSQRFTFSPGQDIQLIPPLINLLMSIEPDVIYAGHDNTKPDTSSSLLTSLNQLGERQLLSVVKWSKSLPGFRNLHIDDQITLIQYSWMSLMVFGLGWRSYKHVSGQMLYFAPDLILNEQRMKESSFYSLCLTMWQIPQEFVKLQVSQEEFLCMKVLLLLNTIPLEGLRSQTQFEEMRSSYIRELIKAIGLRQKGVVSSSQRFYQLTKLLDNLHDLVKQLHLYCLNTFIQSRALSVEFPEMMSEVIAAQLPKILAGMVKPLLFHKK

Experiment [8] has the same target. Put plainly: qHTS assay to identify small molecule antagonists of the progesterone receptor (PR) signaling pathway (AID 1346795; active = well fitted inhibition curve with a large enough effect in the signal ratio in the repeat runs, not every such curve was filed as active; the % refers to the signal ratio). In a few lines: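 Beta-lactamase reporter, HEK293T PR-UAS-bla line; 2% charcoal-stripped FBS; 6 hr pre-incubation, 37C/5% CO2. Compound + R5020 1 nM final, 16 hr. LiveBLAzer B/G FRET substrate, 2 hr RT; fluorescence intensity read.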

The nature of experiment [9]: qHTS assay to identify small molecule antagonists of the progesterone receptor (PR) signaling pathway - cell viability counter screen (AID 1346798). Note: series mostly up to about 92 µM; nearly all actives have a fitted effect of over 50% in size. In short, it runs like this: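 Luminescence readout (CellTiter-Glo, 30 min, RT) of viability in PR-UAS-bla HEK293T cells exposed to compound and R5020 agonist for 16 hr at 37C, 5% CO2; run in the same wells as the beta-lactamase reporter read.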

The nature of experiment [10]: qHTS assay to identify small molecule agonists of the progesterone receptor (PR) signaling pathway - cell viability counter screen (AID 1346799; calls by dose curve; note: nearly all actives have a fitted effect of over 45% in size). In a few lines:
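HEK293T PR-UAS-bla, 3,000 cells/well, 2% charcoal-stripped FBS; 6 h settle, compound 16 h at 37C/5% CO2; LiveBLAzer 2 h RT, then CellTiter-Glo 30 min RT, luminescence read.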

The nature of experiment [11]: qHTS assay to identify small molecule antagonists of the TGF-beta/Smad signaling pathway - cell viability counter screen (AID 1346824). Note: nearly all actives have a fitted effect of over 50% in size. In a few lines:
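SBE-bla HEK 293T cells were plated overnight at 37 C, then given compounds in DMSO plus TGF-beta1 (added as 0.25 ng/mL solution) for 5 hr. After the bla read, CellTiter-Glo was added to the same wells and luminescence read after 30 min at room temperature.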

Experiment [12] in a line: qHTS assay to identify small molecule agonists of the TGF-beta/Smad signaling pathway - cell viability counter screen (AID 1346829). Note: top concentration of the series differs between compounds; nearly all actives have a fitted effect of over 45% in size. In a few lines:
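Luminescence from CellTiter-Glo, read after a 30 min room-temperature incubation, gives cell viability of SBE-bla HEK 293T cells treated 5 hr with compounds at 37 C.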

The nature of experiment [13]: qHTS assay to identify small molecule agonists of the TGF-beta/Smad signaling pathway (AID 1346859; active = well fitted activation curve with a large enough effect in the signal ratio in the repeat runs, not every such curve was filed as active; the % refers to the signal ratio; note: series mostly up to about 77 µM). In short, it runs like this:
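Read-out: fluorescence at 460 and 530 nm (405 nm excitation) after a 2 hr room-temperature incubation with beta-lactamase FRET substrate. SBE-bla HEK 293T cells had been treated with test compounds for 5 hr at 37 C.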

In experiment [14] the target is Thyrotropin-releasing hormone receptor (Homo sapiens) (UniProt P34981). Put plainly: qHTS assay to identify small molecule antagonists of the thyrotropin-releasing hormone receptor (TRHR) signaling pathway (AID 1346877; active = well fitted inhibition curve with a large enough effect in the repeat runs, not every such curve was filed as active; note: series mostly up to about 51 µM). In a few lines: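 TRHR-expressing HEK293 cells were seeded, cultured 18 h at 37 °C, then loaded with calcium dye for 2 h. Compounds were pre-incubated 5 min at room temperature before 1 nM TRH (final) was added, and kinetic fluorescence was recorded for 3 min.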
Sequence of Thyrotropin-releasing hormone receptor (Homo sapiens) (P34981 whole entry, looked up): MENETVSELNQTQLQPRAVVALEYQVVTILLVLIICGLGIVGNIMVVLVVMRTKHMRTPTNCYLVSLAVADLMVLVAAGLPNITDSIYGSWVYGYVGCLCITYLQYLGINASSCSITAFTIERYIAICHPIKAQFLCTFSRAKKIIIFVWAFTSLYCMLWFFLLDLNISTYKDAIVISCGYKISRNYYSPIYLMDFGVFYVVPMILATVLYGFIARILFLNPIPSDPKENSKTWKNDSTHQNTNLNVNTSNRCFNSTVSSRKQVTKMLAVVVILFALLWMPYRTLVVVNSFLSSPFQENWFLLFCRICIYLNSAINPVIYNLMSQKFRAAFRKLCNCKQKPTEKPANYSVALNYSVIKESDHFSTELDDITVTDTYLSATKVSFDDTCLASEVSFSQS

Experiment [15] in a line: qHTS assay to identify small molecule agonists of the androgen receptor (AR) signaling pathway in the presence of an antagonist - cell viability counter screen (AID 1259379). Note: nearly all actives have a fitted effect of over 25% in size. Note: potency is the fitted concentration of half-maximal effect. In short, it runs like this:
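MDA-kb2 human breast carcinoma cells (stable MMTV-luciferase, AR/GR responsive) were seeded 3,000 cells/well, pre-incubated 5 hr at 37C without CO2, then given 3.0uM nilutamide and compounds at 15 concentrations for 16 hr. Viability was read by CellTiter-Fluor fluorescence.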

Experiment [16] can be described thus: qHTS assay to identify small molecule agonists or antagonists of the thyroid stimulating hormone receptor (TSHR) signaling pathway - wild type cell line counter screen (AID 1259384; calls by dose curve). In short, it runs like this: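 Wild-type HEK293 cells were plated 18 h at 37 C/5% CO2, pin-dosed with compound plus Ro20-1724 medium, held 30 min at room temperature, then given cAMP-d2 and anti-cAMP-cryptate; fluorescence was read after 1 h. Fifteen concentrations, triplicate.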

Experiment [17] deals with Thyrotropin receptor (Homo sapiens) (UniProt P16473). Put plainly: qHTS assay to identify small molecule antagonists of the thyroid stimulating hormone receptor (TSHR) signaling pathway (AID 1259385; calls by dose curve; note: nearly all actives have a fitted effect of over 20% in size). In short, it runs like this: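 TSHR-HEK293 cells were plated and held 18 h at 37C/5% CO2, then given compound plus Ro20-1724 and stimulated with TSH at 1.5 ng/mL final. After 30 min at room temperature, cAMP was detected with cAMP-d2/anti-cAMP-cryptate (1 h) by fluorescence.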
Sequence of Thyrotropin receptor (Homo sapiens) (P16473 whole entry, looked up): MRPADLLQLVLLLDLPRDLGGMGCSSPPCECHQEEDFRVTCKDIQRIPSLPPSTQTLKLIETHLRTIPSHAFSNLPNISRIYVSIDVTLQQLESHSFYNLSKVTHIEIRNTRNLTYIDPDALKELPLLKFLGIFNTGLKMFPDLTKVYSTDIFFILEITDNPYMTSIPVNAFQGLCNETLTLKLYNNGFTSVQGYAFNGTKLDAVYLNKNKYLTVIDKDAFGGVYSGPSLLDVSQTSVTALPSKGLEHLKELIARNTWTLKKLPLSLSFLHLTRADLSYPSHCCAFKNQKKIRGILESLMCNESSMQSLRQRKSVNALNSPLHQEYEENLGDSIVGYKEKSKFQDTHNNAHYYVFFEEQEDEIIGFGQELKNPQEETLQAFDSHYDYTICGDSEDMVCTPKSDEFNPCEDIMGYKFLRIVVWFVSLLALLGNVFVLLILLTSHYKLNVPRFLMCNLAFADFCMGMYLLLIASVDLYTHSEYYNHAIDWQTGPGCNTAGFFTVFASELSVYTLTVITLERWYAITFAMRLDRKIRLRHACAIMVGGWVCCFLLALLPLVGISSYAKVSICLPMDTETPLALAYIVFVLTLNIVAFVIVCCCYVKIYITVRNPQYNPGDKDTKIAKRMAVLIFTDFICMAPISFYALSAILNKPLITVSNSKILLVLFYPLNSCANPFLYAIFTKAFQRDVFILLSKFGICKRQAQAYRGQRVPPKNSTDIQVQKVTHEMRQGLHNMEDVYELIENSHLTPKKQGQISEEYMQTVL

For experiment [18], the target named is Estrogen receptor beta (Homo sapiens) (UniProt Q92731). Put plainly: qHTS assay to identify small molecule agonists of the estrogen receptor beta (ER-beta) signaling pathway (AID 1259377; active = well fitted activation curve with a large enough effect in the signal ratio in the repeat runs, not every such curve was filed as active; the % refers to the signal ratio). In short, it runs like this:
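Beta-lactamase reporter readout: fluorescence of LiveBLAzer B/G FRET substrate after 2 h at room temperature, following 16 h compound treatment of ER-beta-UAS-bla HEK293T cells at 37C in 2% charcoal-stripped FBS medium.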

Experiment [19] shares this target. Put plainly: qHTS assay to identify small molecule antagonists of the estrogen receptor beta (ER-beta) signaling pathway (AID 1259378; active = well fitted inhibition curve with a large enough effect in the signal ratio in the repeat runs, not every such curve was filed as active; the % refers to the signal ratio). In a few lines: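 ER-beta-UAS-bla HEK293T (GripTite) cells in 2% charcoal-stripped FBS medium were preincubated 6 hr at 37C, dosed with compound, then stimulated with 1 nM E2 (final) for 16 hr; beta-lactamase reporter read by B/G FRET fluorescence after 2 hr substrate loading.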

Sequence of Estrogen receptor beta (Homo sapiens) (Q92731 whole entry, looked up): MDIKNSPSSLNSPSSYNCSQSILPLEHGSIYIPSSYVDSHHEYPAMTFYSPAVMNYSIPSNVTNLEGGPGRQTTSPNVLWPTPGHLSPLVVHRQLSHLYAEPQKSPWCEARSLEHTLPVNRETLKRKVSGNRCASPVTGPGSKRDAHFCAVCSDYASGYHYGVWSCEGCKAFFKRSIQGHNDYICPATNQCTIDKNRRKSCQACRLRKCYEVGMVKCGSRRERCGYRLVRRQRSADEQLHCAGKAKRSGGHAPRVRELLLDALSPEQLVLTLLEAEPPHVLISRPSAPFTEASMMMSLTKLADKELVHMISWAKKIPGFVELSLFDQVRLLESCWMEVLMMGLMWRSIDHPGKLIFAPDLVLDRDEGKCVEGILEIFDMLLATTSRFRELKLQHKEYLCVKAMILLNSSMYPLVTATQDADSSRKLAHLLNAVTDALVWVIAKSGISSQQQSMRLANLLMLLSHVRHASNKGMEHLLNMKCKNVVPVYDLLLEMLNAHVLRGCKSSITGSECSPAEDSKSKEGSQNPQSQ
Sequence of Androgen receptor (Homo sapiens) (P10275 whole entry, looked up): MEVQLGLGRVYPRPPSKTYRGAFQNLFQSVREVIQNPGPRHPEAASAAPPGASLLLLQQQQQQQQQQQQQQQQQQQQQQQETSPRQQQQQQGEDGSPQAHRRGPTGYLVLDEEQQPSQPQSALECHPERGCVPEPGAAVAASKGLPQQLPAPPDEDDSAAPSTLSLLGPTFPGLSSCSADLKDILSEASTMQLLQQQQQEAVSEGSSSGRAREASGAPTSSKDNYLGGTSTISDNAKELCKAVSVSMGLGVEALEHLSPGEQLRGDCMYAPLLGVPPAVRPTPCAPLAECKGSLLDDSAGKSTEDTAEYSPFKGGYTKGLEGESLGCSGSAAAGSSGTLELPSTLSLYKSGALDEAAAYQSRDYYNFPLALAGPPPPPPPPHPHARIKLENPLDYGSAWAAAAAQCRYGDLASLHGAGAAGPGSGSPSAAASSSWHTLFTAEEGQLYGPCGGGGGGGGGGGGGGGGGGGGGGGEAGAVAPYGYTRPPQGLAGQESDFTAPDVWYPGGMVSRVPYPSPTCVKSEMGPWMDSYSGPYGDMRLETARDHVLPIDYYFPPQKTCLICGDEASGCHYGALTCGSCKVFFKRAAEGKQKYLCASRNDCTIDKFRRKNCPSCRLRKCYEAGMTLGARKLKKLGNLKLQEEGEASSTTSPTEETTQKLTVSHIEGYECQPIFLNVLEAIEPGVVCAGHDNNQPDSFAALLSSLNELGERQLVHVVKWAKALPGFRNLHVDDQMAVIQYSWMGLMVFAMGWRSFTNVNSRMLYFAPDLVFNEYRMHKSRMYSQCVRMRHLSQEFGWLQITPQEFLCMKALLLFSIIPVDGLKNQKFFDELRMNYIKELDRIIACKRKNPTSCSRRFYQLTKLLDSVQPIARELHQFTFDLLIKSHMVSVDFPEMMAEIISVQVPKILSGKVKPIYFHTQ

In the case of `O=C(O)/C=C/c1ccc(O)c(O)c1`, the Potency result in experiment [1], in experiment [2], in [3], in experiment [4], in experiment [5] and in [6] was “inactive” each time. In addition, the Potency entry in experiment [7], in [8], in [9], in [10], in experiment [12] and in experiment [13] was “inactive” throughout. The molecule was classed as inactive in experiment [11] and in experiment [14].
`CC(CN(CCN(CC(C)OCCO)CC(C)OCCO)CC(C)OCCO)OCCO` (stereo unspecified): the Potency result in experiment [1], in experiment [2], in experiment [5], in experiment [16], in [17] and in [7] was “inactive” in each case. The Potency entry in experiment [8], in experiment [9], in experiment [10] and in [13] was “inactive” each time. In addition, the Potency in experiment [15] was 33.1 µM (active). For the same molecule, the outcome in experiment [14] was inactive.
For `C1=CCC2CC=CC2C1` (stereo unspecified), the Potency result in experiment [1], in experiment [18], in [19], in [15], in experiment [3] and in experiment [4] was “inactive” throughout. In addition, the Potency entry in [16], in [6], in experiment [7], in experiment [8], in [10] and in experiment [12] was “inactive” each time. The Potency entry in [13] is “inactive”. Also, the call in experiment [11] and in experiment [14] was inactive.
With `COC(=O)c1sccc1S(N)(=O)=O`, the Potency entry in experiment [1], in experiment [2], in experiment [15], in experiment [3], in [5] and in experiment [16] was “inactive” throughout. The Potency result in experiment [6], in experiment [7], in [8], in experiment [9], in experiment [12] and in [13] was “inactive” each time. The outcome in experiment [11] was inactive.
In the case of `Nc1ccc(F)cc1`, the Potency result in experiment [1], in [2], in experiment [15], in experiment [3], in experiment [6] and in [8] was “inactive” in each case. In addition, the Potency entry in [9], in experiment [12] and in experiment [13] was “inactive” each time. The Potency in [7] was 28.5 µM (active). In addition, the molecule was called inactive in experiment [11] and in experiment [14].
Take `Cc1ccccc1S(N)(=O)=O`: the Potency entry in experiment [1], in experiment [2], in experiment [15], in experiment [3], in [5] and in experiment [16] was “inactive” in each case. In addition, the Potency result in [6], in experiment [7], in experiment [8], in experiment [10], in experiment [12] and in experiment [13] was “inactive” throughout. Besides, the molecule was classed as inactive in experiment [11] and in experiment [14].
For the molecule `CC(C)COC(=O)c1ccc(O)cc1`, the Potency result in experiment [1], in experiment [2], in [15], in [3], in [5] and in [6] was “inactive” in each case. Besides, the Potency entry in [7], in [9], in [12] and in experiment [13] was “inactive” in each case. Besides, the outcome in experiment [14] was inactive.

The values above are taken from PubChem BioAssay (Tox21).
